Experimental data published in PubChem BioAssay (Tox21).
“And” between values parts separate entries of the source, which are not always exact repeats. Identical values can stand only once. Records with an inconclusive call do not appear. Where a call stands in place of a potency, no number is given. The source made the active and inactive calls. Unless noted, calls come from the whole dose curve.

Target: Thyrotropin receptor (Homo sapiens) (UniProt P16473)
Assay: qHTS assay to identify small molecule antagonists of the thyroid stimulating hormone receptor (TSHR) signaling pathway (AID 1259385); note: nearly all actives have a fitted effect of over 20% in size
Conditions: TSHR-HEK293 cAMP HTRF, TSH-stimulated antagonist mode; series mostly up to 92.4 µM
In short: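 TSHR-HEK293 cells (800/well) plated 18 h, then compounds with Ro20-1724 and TSH at 1.5 ng/mL final, 30 min at room temperature. cAMP quantified by HTRF (cAMP-d2/anti-cAMP-cryptate, 1 h); 15 concentrations in triplicate.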

Thyrotropin receptor (Homo sapiens), sequence (P16473 whole entry, looked up): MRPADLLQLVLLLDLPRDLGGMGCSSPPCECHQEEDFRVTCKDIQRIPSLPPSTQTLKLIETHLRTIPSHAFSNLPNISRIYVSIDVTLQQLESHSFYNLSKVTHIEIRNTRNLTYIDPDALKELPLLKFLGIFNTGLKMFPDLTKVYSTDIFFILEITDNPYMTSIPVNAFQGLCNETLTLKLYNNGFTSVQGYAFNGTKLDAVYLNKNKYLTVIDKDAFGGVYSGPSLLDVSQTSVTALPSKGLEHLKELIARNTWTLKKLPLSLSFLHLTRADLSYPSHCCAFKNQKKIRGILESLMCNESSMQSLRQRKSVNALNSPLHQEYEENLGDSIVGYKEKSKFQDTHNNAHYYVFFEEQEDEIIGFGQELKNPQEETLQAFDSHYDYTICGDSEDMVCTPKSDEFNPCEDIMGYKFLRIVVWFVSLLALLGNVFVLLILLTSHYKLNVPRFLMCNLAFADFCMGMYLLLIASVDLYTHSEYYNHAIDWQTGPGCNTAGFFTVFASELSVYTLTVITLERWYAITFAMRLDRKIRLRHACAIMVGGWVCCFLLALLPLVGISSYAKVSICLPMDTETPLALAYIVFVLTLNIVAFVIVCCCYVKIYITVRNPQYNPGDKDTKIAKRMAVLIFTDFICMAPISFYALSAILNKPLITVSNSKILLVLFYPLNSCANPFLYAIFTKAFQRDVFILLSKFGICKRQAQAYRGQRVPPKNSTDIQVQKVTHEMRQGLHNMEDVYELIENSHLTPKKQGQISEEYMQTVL

Compound | Potency
O=C(O)CC(O)C(=O)O (stereo not drawn) | inactive
CC(C)C(=O)Nc1ccc([N+](=O)[O-])c(C(F)(F)F)c1 | inactive
C=C(C)C(=O)OCC(C)O (stereo not drawn) | inactive
O=c1[nH]cc(F)c(=O)[nH]1 | inactive
NS(=O)(=O)c1cc2c(cc1Cl)NCNS2(=O)=O | inactive
CN(C)CCOC(C)(c1ccccc1)c1ccccn1 (stereo not drawn) | inactive
CC(C)NCC(O)c1ccc(O)c(O)c1 (stereo not drawn) | inactive
Nc1c2c(nc3ccccc13)CCCC2 | inactive
CCCCCCCC(=O)OCC(COC(=O)CCCCCCC)OC(=O)CCCCCCC | inactive
CCCCOC(=O)c1ccc(O)cc1 | inactive
NC1CCCCC1 | inactive
OC[C@H]1O[C@H](O[C@]2(CCl)O[C@H](CCl)[C@@H](O)[C@@H]2O)[C@H](O)[C@@H](O)[C@H]1Cl | inactive

Test system: not listed separately
Assay: qHTS assay to identify small molecule agonists of the estrogen receptor alpha (ER-alpha) signaling pathway in the presence of an antagonist - cell viability counter screen (AID 1259386; active = well fitted cell-killing curve with a large enough effect in the repeat runs; note: nearly all actives have a fitted effect of over 30% in size; note: potency is the fitted concentration of half-maximal effect)
Conditions: VM7Luc4E2 viability, CellTiter-Fluor fluorescence, 22 h; series mostly up to 92.4 µM
In short: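 Compounds tested at 15 concentrations for 22 h at 37C alongside 10.0nM (final) ICI-182,780 antagonist, in VM7Luc4E2 cells grown in phenol red-free, charcoal-stripped medium. Viability read by CellTiter-Fluor fluorescence after 1 h reagent incubation.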

Compound | Potency
O=C(O)CC(O)C(=O)O (stereo not drawn) | inactive
CCOc1ccc(NC(C)=O)cc1 | inactive
NC(=O)c1cccnc1 | inactive
COc1ccc(C(Cl)=C(c2ccc(OC)cc2)c2ccc(OC)cc2)cc1 | inactive
C=C(C)C(=O)OCC(C)O (stereo not drawn) | inactive
O=CC(=O)c1ccccc1 | inactive
O=c1[nH]cc(F)c(=O)[nH]1 | inactive
NS(=O)(=O)c1cc2c(cc1Cl)NCNS2(=O)=O | inactive
CN(C)CCOC(C)(c1ccccc1)c1ccccn1 (stereo not drawn) | inactive
CC(C)NCC(O)c1ccc(O)c(O)c1 (stereo not drawn) | 54.5 µM (active)
Cc1cn([C@H]2C=C[C@@H](CO)O2)c(=O)[nH]c1=O | inactive
CCc1nc(N)nc(N)c1-c1ccc(Cl)cc1 | inactive
C/C=C/C=C/C(=O)O | inactive
Nc1c(N=Nc2ccc(-c3ccc(N=Nc4cc(S(=O)(=O)O)c5ccccc5c4N)cc3)cc2)cc(S(=O)(=O)O)c2ccccc12 | 17.2 µM (active)
Nc1c2c(nc3ccccc13)CCCC2 | inactive
O=S1(=O)OC(c2ccc(O)cc2)(c2ccc(O)cc2)c2ccccc21 | 19.3 µM (active) and 17.2 µM (active) and 13.3 µM (active)
CCCCCCCC(=O)OCC(COC(=O)CCCCCCC)OC(=O)CCCCCCC | inactive
NS(=O)(=O)O | inactive
Cc1c(C(=O)O)c(O)cc2c1C(=O)c1c(O)c([C@@H]3O[C@H](CO)[C@@H](O)[C@H](O)[C@H]3O)c(O)c(O)c1C2=O | 26.6 µM (active) and 15.4 µM (active) and 13.3 µM (active)
CCCCCCCCCCCCCCCC[N+](C)(C)Cc1ccccc1 | inactive
CC1(C)O[C@@H]2C[C@H]3[C@@H]4CCC5=CC(=O)C=C[C@]5(C)[C@@]4(F)[C@@H](O)C[C@]3(C)[C@]2(C(=O)CO)O1 | inactive
Nc1ccc(S(N)(=O)=O)cc1 | inactive
CN(C)CCOC(c1ccccc1)c1ccccc1 | inactive
CCCCOC(=O)c1ccc(O)cc1 | inactive
NC1CCCCC1 | inactive
CCN(CC)C(=O)c1cccc(C)c1 | inactive
CNNCc1ccc(C(=O)NC(C)C)cc1 | inactive
OC[C@H]1O[C@H](O[C@]2(CCl)O[C@H](CCl)[C@@H](O)[C@@H]2O)[C@H](O)[C@@H](O)[C@H]1Cl | inactive

Target: Progesterone receptor (Homo sapiens) (UniProt P06401)
Sequence (P06401 whole entry, looked up): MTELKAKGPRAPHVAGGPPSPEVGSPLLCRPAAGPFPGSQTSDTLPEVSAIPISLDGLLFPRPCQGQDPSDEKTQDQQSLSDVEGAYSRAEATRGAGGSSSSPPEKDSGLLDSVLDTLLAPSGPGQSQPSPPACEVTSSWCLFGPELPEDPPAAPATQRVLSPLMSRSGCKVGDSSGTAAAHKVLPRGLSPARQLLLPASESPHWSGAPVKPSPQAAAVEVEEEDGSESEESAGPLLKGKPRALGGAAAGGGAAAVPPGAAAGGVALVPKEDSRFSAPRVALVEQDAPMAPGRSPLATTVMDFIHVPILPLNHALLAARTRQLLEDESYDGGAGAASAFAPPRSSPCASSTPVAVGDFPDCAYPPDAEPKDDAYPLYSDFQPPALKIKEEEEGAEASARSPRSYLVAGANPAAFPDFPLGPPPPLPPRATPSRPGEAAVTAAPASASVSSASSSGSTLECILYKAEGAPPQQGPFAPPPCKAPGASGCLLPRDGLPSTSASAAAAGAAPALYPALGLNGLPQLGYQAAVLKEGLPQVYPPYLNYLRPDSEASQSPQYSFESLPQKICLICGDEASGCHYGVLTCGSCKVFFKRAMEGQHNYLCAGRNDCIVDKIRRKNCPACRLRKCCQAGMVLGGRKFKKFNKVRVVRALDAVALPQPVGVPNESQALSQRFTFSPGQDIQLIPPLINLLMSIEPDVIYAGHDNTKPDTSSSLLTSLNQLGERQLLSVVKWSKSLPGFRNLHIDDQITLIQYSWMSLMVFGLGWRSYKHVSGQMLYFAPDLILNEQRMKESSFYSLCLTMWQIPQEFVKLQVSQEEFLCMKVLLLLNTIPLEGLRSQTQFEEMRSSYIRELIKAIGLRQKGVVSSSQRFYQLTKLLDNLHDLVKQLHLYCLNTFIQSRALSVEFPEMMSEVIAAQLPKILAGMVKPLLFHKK
Assay: qHTS assay to identify small molecule agonists of the progesterone receptor (PR) signaling pathway (AID 1346784); note: nearly all actives have a fitted effect of over 30% in size; note: potency is the fitted concentration of half-maximal effect
Conditions: PR-UAS-bla HEK293T, beta-lactamase FRET ratio, 16 h; series mostly up to 92.4 µM
In short: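 HEK 293T PR-UAS-bla reporter cells, 2% charcoal-stripped FBS; 6 hr settle at 37C/5% CO2, compound (DMSO) 16 hr, LiveBLAzer B/G FRET substrate 2 hr RT, fluorescence intensity read.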

Compound | Potency
CCOc1ccc(NC(C)=O)cc1 | inactive
CC(C)C(=O)Nc1ccc([N+](=O)[O-])c(C(F)(F)F)c1 | inactive
NC(=O)c1cccnc1 | inactive
COc1ccc(C(Cl)=C(c2ccc(OC)cc2)c2ccc(OC)cc2)cc1 | inactive
C=C(C)C(=O)OCC(C)O (stereo not drawn) | inactive
O=CC(=O)c1ccccc1 | inactive
O=c1[nH]cc(F)c(=O)[nH]1 | inactive
NS(=O)(=O)c1cc2c(cc1Cl)NCNS2(=O)=O | inactive
CN(C)CCOC(C)(c1ccccc1)c1ccccn1 (stereo not drawn) | inactive
CC(C)NCC(O)c1ccc(O)c(O)c1 (stereo not drawn) | inactive
Cc1cn([C@H]2C=C[C@@H](CO)O2)c(=O)[nH]c1=O | inactive
CCc1nc(N)nc(N)c1-c1ccc(Cl)cc1 | inactive
C/C=C/C=C/C(=O)O | inactive
Nc1c(N=Nc2ccc(-c3ccc(N=Nc4cc(S(=O)(=O)O)c5ccccc5c4N)cc3)cc2)cc(S(=O)(=O)O)c2ccccc12 | inactive
Nc1c2c(nc3ccccc13)CCCC2 | inactive
O=S1(=O)OC(c2ccc(O)cc2)(c2ccc(O)cc2)c2ccccc21 | inactive
CCCCCCCC(=O)OCC(COC(=O)CCCCCCC)OC(=O)CCCCCCC | inactive
NS(=O)(=O)O | inactive
Cc1c(C(=O)O)c(O)cc2c1C(=O)c1c(O)c([C@@H]3O[C@H](CO)[C@@H](O)[C@H](O)[C@H]3O)c(O)c(O)c1C2=O | inactive
CCCCCCCCCCCCCCCC[N+](C)(C)Cc1ccccc1 | inactive
CC1(C)O[C@@H]2C[C@H]3[C@@H]4CCC5=CC(=O)C=C[C@]5(C)[C@@]4(F)[C@@H](O)C[C@]3(C)[C@]2(C(=O)CO)O1 | 3.5 nM (active) and 3.9 nM (active) and 3.8 nM (active)
Nc1ccc(S(N)(=O)=O)cc1 | inactive
CN(C)CCOC(c1ccccc1)c1ccccc1 | inactive
CCCCOC(=O)c1ccc(O)cc1 | inactive
NC1CCCCC1 | inactive
CCN(CC)C(=O)c1cccc(C)c1 | inactive
CNNCc1ccc(C(=O)NC(C)C)cc1 | inactive
OC[C@H]1O[C@H](O[C@]2(CCl)O[C@H](CCl)[C@@H](O)[C@@H]2O)[C@H](O)[C@@H](O)[C@H]1Cl | inactive
